# Assay results published in PubChem BioAssay (EPA / NIEHS).
# Results filed as inconclusive are left out. Calls of active or inactive are those of the source. Rule for the calls, unless noted: active = hit-call score of the fitted dose curve at least 0.9, where 1 is the maximum; inactive = score below 0.9.
# Key:
# [1] = target: human RAR-related Orphan Receptor beta (RORb), RORB (gene 6096) (UniProt Q92753); experiment: ATG_RORb_TRANS: Attagene TRANS-FACTORIAL HepG2 Assay for human RAR-related Orphan Receptor beta (RORb) (AID 2283010; active = hit-call score of the fitted dose curve at least 0.9, where 1 is the maximum)
# Sequence of human RAR-related Orphan Receptor beta (RORb), RORB (gene 6096) (Q92753 whole entry, looked up, the tested form may be a part): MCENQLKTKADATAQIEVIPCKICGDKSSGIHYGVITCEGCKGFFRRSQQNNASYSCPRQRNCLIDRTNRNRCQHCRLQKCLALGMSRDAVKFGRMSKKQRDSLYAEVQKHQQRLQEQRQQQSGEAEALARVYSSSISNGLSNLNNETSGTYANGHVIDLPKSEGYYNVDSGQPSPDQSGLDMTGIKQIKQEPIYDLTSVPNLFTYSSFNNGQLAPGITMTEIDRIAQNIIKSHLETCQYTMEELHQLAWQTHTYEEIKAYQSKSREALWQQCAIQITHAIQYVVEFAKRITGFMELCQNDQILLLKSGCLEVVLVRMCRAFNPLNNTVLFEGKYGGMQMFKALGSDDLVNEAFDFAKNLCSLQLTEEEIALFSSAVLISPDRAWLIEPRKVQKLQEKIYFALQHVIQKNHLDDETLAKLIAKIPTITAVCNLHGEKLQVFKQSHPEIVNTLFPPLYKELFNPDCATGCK
# Outline: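 Read-out is reporter mRNA induction, quantified by RT-PCR with fluorescent capillary electrophoresis, 24 h post-dose in transiently transfected HepG2 expressing exogenous NR-Gal4 chimera. Activity fitted upward versus DMSO.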
# [2] = target: human RAR-related Orphan Receptor gamma (RORg), RORC (gene 6097) (UniProt P51449); experiment: ATG_RORg_TRANS: Attagene TRANS-FACTORIAL HepG2 Assay for human RAR-related Orphan Receptor gamma (RORg) (AID 2283011; active = hit-call score of the fitted dose curve at least 0.9, where 1 is the maximum)
# Sequence of human RAR-related Orphan Receptor gamma (RORg), RORC (gene 6097) (P51449 whole entry, looked up, the tested form may be a part): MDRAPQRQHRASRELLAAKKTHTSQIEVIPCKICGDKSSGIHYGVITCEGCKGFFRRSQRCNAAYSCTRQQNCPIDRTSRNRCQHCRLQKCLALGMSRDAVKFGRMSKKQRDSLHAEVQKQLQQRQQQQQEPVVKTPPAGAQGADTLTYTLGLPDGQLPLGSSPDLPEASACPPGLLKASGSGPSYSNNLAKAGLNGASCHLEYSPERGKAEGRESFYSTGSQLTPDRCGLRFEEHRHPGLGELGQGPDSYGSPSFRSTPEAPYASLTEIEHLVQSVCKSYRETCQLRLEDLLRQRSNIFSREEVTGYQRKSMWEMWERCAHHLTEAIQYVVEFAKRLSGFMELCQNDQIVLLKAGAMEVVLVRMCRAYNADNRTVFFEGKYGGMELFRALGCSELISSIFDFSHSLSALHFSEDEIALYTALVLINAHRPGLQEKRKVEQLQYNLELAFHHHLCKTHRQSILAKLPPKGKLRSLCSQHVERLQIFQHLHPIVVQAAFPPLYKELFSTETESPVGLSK
# Outline: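 HepG2 cells transiently transfected with GAL4-UAS reporter units and chimeric RORg-Gal4 construct; after 24 h chemical exposure, reporter mRNA measured by RT-PCR with fluorescent capillary electrophoresis, gain of signal fitted against DMSO.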
# [3] = target: Retinoic acid receptor RXR-alpha (Homo sapiens) (UniProt P19793); experiment: ATG_RXRa_TRANS: Attagene TRANS-FACTORIAL HepG2 Assay for human Retinoid X Receptor alpha (RXRa) (AID 2283012; active = hit-call score of the fitted dose curve at least 0.9, where 1 is the maximum)
# Sequence of Retinoic acid receptor RXR-alpha (Homo sapiens) (P19793 whole entry, looked up, the tested form may be a part): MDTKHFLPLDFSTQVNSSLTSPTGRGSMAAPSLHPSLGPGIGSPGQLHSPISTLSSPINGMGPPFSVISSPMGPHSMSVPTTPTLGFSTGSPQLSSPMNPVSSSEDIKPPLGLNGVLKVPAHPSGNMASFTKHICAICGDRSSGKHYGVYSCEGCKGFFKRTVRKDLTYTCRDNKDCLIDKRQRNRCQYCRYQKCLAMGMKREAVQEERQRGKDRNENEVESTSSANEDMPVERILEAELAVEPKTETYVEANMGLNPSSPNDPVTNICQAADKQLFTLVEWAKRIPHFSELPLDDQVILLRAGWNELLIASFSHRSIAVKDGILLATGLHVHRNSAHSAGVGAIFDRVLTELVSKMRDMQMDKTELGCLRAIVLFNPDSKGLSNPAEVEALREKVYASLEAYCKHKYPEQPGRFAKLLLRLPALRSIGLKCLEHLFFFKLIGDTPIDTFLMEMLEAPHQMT
# Outline: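 TRANS format reporting activity of exogenous RXRa-Gal4 chimera in transiently transfected HepG2, 24 h exposure. Reporter transcripts quantified by RT-PCR with capillary electrophoresis, with gain of signal scored relative to DMSO.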
# [4] = target: human Retinoid X Receptor beta (RXRb), RXRB (gene 6257) (UniProt P28702); experiment: ATG_RXRb_TRANS: Attagene TRANS-FACTORIAL HepG2 Assay for human Retinoid X Receptor beta (RXRb) (AID 2283013; active = hit-call score of the fitted dose curve at least 0.9, where 1 is the maximum)
# Sequence of human Retinoid X Receptor beta (RXRb), RXRB (gene 6257) (P28702 whole entry, looked up, the tested form may be a part): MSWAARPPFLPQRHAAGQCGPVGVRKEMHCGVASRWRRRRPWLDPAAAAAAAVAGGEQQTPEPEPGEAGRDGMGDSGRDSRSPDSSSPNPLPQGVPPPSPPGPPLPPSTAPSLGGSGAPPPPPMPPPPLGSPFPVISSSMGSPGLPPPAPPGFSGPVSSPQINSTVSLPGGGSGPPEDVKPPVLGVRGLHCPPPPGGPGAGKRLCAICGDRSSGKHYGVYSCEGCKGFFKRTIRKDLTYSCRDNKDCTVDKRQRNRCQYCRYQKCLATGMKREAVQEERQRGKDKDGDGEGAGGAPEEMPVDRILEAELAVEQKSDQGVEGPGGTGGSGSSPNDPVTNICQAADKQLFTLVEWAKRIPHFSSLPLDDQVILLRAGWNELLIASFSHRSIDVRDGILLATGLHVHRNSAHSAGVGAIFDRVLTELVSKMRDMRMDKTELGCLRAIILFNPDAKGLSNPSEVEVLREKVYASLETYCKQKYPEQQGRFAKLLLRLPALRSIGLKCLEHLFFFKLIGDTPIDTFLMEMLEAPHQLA
# Outline: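 Readout is reporter transcript induction after 24 h dosing. It is measured by RT-PCR of total RNA followed by fluorescent capillary electrophoresis. HepG2 liver cells carry transfected multiple reporter units driven by an exogenous RXRb-Gal4 fusion; activity is relative to DMSO.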
# [5] = read-out: E-selectin (Homo sapiens) (UniProt P16581); experiment: BSK_3C_Eselectin: BioMAP Diversity Plus: 3C Assay for Eselectin Biomarker Activity (AID 2283015); settings: primary human endothelial cells (HUVEC); actives raise or lower the signal;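 note: cell surface E-selectin protein quantified by ELISA 24 h after dosing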
# Outline: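 Primary human umbilical vein endothelial cells (3C system), read 24 h after compound addition; E-selectin measured by ELISA. Bidirectional curve fitting against DMSO baseline; cytotoxicity by parallel SRB total-protein staining.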
# [6] = read-out: Interleukin-1 alpha (IL1a), IL1A (gene 3552); experiment: BSK_BE3C_IL1a: BioMAP Diversity Plus: BE3C Assay for Interleukin-1 alpha (IL1a) Biomarker Activity (AID 2283016); settings: primary human bronchial epithelial cells; actives raise or lower the signal
# Outline: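 IL-1a measured by ELISA after 24 h treatment of human primary bronchial epithelial cells, with gain or loss of signal fitted versus DMSO. Parallel cultures stained with SRB gauge overt cytotoxicity.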
# [7] = read-out: Monocyte Chemoattractant Protein-1 (MCP1), CCL2 (gene 6347); experiment: BSK_3C_MCP1: BioMAP Diversity Plus: 3C Assay for Monocyte Chemoattractant Protein-1 (MCP1) Biomarker Activity (AID 2283017); settings: primary human endothelial cells (HUVEC); actives raise or lower the signal
# Outline: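 Human umbilical vein endothelial cells (3C system) exposed to chemicals for 24 h; MCP-1 quantified by ELISA against the DMSO baseline with bidirectional fitting, and parallel SRB staining used to assess cytotoxicity.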
# [8] = read-out: Monocyte Chemoattractant Protein-1 (MCP1), CCL2 (gene 6347); experiment: BSK_4H_MCP1: BioMAP Diversity Plus: 4H Assay for Monocyte Chemoattractant Protein-1 (MCP1) Biomarker Activity (AID 2283018); settings: primary human endothelial cells (HUVEC); actives raise or lower the signal
# Outline: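 ELISA of MCP-1 (CCL2) 24 h after chemical dosing of HUVEC in the BioMAP 4H system. Gain or loss versus DMSO fitted; parallel SRB staining (560 nm) tracked overt cytotoxicity.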
# [9] = read-out: Human Leukocyte Antigen - DR isotype (HLADR), HLA-DRA (gene 3122); experiment: BSK_3C_HLADR: BioMAP Diversity Plus: 3C Assay for Human Leukocyte Antigen - DR isotype (HLADR) Biomarker Activity (AID 2283019); settings: primary human endothelial cells (HUVEC); actives raise or lower the signal;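 note: ELISA of cell-surface HLA-DR on HUVEC 24 h after dosing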
# Outline: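 HUVEC monoculture, HLA-DR measured by ELISA 24 h after chemical dosing. Fitted bidirectionally against DMSO baseline; parallel SRB staining assessed cytotoxicity, with 3C proliferation read by SRB at 48 h.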
# [10] = read-out: Interleukin-8 (IL8), CXCL8 (gene 3576); experiment: BSK_3C_IL8: BioMAP Diversity Plus: 3C Assay for Interleukin-8 (IL8) Biomarker Activity (AID 2283020); settings: primary human endothelial cells (HUVEC); actives raise or lower the signal
# Outline: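 IL-8 was measured by ELISA in HUVEC cultures 24 h after chemical dosing, with gain or loss of signal fitted relative to DMSO. Parallel SRB total-protein staining tracked overt cytotoxicity.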
# [11] = read-out: Monokine induced gamma interferon (MIG), CXCL9 (gene 4283); experiment: BSK_3C_MIG: BioMAP Diversity Plus: 3C Assay for Monokine induced gamma interferon (MIG) Biomarker Activity (AID 2283021); settings: primary human endothelial cells (HUVEC); actives raise or lower the signal
# Outline: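 ELISA measurement of MIG in human umbilical vein endothelial cells 24 h after treatment. Cytotoxicity tracked by SRB staining in parallel cultures; gain or loss of signal fitted relative to DMSO.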
# [12] = BSK_3C_SRB: Viability Assessment in the BioMAP Diversity Plus: 3C Assay (AID 2283023); settings: primary human endothelial cells (HUVEC);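 note: fitted both ways against DMSO so a hit may be signal rise or drop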
# Outline: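 Human umbilical vein endothelial cells in the 3C system, treated 24 h. Total protein measured by 0.1% sulforhodamine B staining after 10% TCA fixation, read at 560 nm; bidirectional fit versus DMSO.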
# [13] = read-out: Matrix Metallopeptidase 1 (MMP1), MMP1 (gene 4312); experiment: BSK_BE3C_MMP1: BioMAP Diversity Plus: BE3C Assay for Matrix Metallopeptidase 1 (MMP1) Biomarker Activity (AID 2283024); settings: primary human bronchial epithelial cells; actives raise or lower the signal
# Outline: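 ELISA measurement of MMP-1 after 24 h compound exposure of primary human bronchial epithelial cells. Changes in either direction fitted relative to DMSO; parallel SRB staining checked overt cytotoxicity.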
# [14] = BSK_3C_Vis: BioMAP Diversity Plus: 3C Assay for Morphology Visualization (AID 2283025); settings: primary human endothelial cells (HUVEC);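 note: fitted both ways so gain or loss versus DMSO counts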
# Outline: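 Light-microscopy visualization of HUVEC cultures at 24 h post-treatment, with DMSO as baseline for bidirectional fitting.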
# [15] = read-out: Pselectin, SELP (gene 6403); experiment: BSK_4H_Pselectin: BioMAP Diversity Plus: 4H Assay for Pselectin Biomarker Activity (AID 2283026); settings: primary human endothelial cells (HUVEC); actives raise or lower the signal
# Outline: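 ELISA of surface P-selectin on HUVEC, 24 h after dosing, with parallel SRB staining (0.1% after 10% TCA fixation, 560 nm) for overt cytotoxicity. Activity fitted in both directions relative to DMSO.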
# [16] = BSK_4H_SRB: Viability Assessment in the BioMAP Diversity Plus: 4H Assay (AID 2283027); settings: primary human endothelial cells (HUVEC);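 note: cells exposed to compound for 24 h before staining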
# Outline: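 Cytotoxicity read-out in primary human endothelial cells: after 24 h compound exposure, cells were TCA-fixed (10%), stained with 0.1% SRB and absorbance taken at 560 nm. Values fitted in both directions relative to DMSO.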
# [17] = BSK_BE3C_SRB: Viability Assessment in the BioMAP Diversity Plus: BE3C Assay (AID 2283028); settings: primary human bronchial epithelial cells
# Outline: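 Human bronchial epithelial primary cells in confluent culture, 24 h after chemical dosing; total protein by 0.1% SRB staining after 10% TCA fixation, read at 560 nm. Bidirectional fitting versus DMSO baseline.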
# [18] = target: human Vitamin D Receptor (VDR), VDR (gene 7421) (UniProt P11473); experiment: ATG_VDR_TRANS: Attagene TRANS-FACTORIAL HepG2 Assay for human Vitamin D Receptor (VDR) (AID 2283022; active = hit-call score of the fitted dose curve at least 0.9, where 1 is the maximum)
# Sequence of human Vitamin D Receptor (VDR), VDR (gene 7421) (P11473 whole entry, looked up, the tested form may be a part): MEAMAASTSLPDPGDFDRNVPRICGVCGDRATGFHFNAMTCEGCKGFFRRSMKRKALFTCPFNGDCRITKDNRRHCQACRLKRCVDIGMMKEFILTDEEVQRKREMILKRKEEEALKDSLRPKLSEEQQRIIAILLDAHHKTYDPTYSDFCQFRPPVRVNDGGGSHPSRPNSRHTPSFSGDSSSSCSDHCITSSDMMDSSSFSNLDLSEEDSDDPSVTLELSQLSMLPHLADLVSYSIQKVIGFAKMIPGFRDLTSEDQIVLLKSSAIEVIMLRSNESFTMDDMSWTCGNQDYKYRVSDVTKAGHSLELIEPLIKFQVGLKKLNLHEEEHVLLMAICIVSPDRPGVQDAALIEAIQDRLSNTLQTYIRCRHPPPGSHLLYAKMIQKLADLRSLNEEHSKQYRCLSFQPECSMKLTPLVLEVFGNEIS
# Outline: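 HepG2 cells were transiently transfected with GAL4-UAS reporter units and a chimeric VDR-Gal4 construct, then dosed for 24 hours. Reporter mRNA was quantified by RT-PCR, fluorescent labeling, HpaI digestion and capillary electrophoresis; gain of signal analysed vs DMSO.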
# [19] = target: human Thyroid Receptor alpha (THRa1), THRA (gene 7067) (UniProt P10827); experiment: ATG_THRa1_TRANS: Attagene TRANS-FACTORIAL HepG2 Assay for human Thyroid Receptor alpha (THRa1) (AID 2283014; active = hit-call score of the fitted dose curve at least 0.9, where 1 is the maximum)
# Sequence of human Thyroid Receptor alpha (THRa1), THRA (gene 7067) (P10827 whole entry, looked up, the tested form may be a part): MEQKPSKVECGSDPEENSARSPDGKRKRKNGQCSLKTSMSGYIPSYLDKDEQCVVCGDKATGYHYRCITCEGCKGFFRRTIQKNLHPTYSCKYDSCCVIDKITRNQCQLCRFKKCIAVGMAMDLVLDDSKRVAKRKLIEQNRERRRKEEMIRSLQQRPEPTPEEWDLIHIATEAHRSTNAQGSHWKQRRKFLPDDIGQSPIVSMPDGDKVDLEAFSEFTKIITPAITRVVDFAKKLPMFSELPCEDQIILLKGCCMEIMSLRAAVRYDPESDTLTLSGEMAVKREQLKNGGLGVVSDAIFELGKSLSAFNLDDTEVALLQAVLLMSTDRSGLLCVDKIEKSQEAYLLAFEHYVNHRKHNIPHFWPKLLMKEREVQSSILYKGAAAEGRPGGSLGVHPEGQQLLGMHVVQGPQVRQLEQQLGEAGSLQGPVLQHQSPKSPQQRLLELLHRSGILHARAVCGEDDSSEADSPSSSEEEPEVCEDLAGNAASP
# Outline: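 HepG2 cells transiently transfected with chimeric NR-Gal4 and GAL4-UAS reporter units, dosed 24 h. Reporter mRNA quantified by RT-PCR, fluorescent labeling, HpaI digestion and capillary electrophoresis; gain-of-signal fit versus DMSO.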
# Sequence of E-selectin (Homo sapiens) (P16581 whole entry, looked up): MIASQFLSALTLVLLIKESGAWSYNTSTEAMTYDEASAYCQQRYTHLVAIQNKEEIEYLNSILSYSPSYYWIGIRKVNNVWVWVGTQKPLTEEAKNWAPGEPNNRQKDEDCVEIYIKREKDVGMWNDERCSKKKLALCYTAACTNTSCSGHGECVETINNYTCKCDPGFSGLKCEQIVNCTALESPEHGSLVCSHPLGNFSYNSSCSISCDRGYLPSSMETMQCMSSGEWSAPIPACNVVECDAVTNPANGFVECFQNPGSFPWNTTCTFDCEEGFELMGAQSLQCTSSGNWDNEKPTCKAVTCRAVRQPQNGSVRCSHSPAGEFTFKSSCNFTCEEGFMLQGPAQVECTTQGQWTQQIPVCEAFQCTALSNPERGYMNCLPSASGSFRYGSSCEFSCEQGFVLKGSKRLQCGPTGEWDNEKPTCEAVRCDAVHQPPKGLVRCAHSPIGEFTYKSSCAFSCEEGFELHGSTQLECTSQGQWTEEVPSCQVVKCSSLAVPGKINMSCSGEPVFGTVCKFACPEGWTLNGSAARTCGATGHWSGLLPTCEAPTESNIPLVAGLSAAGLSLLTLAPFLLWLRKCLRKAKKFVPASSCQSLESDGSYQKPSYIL
structure (smiles),measurement,setting,value
C=CCCCCCCCCC=O,outcome,[1],inactive
same,outcome,[2],inactive
same,outcome,[3],inactive
same,AC50,[4],105 µM (active)
same,outcome,[5],inactive
same,outcome,[6],inactive
same,outcome,[7],inactive
same,outcome,[8],inactive
same,outcome,[9],inactive
same,outcome,[10],inactive
same,outcome,[11],inactive
same,outcome,[12],inactive
same,outcome,[13],inactive
same,outcome,[14],inactive
same,outcome,[15],inactive
same,outcome,[16],inactive
same,outcome,[17],inactive
CCCc1ccc(O)c(OC)c1,outcome,[1],inactive
same,outcome,[2],inactive
same,outcome,[3],inactive
same,outcome,[4],inactive
same,outcome,[18],inactive
CN(C)c1ccc2nc3ccc(=[N+](C)C)cc-3sc2c1,outcome,[1],inactive
same,outcome,[2],inactive
same,outcome,[3],inactive
same,outcome,[19],inactive
Nc1nc(N)nc(-c2ccccc2)n1,outcome,[1],inactive
same,outcome,[2],inactive
same,outcome,[3],inactive
same,outcome,[4],inactive
same,outcome,[19],inactive
same,outcome,[5],inactive
same,outcome,[6],inactive
same,outcome,[7],inactive
same,outcome,[8],inactive
same,outcome,[9],inactive
same,outcome,[10],inactive
same,outcome,[11],inactive
same,outcome,[12],inactive
same,outcome,[13],inactive
same,outcome,[15],inactive
same,outcome,[16],inactive
same,outcome,[17],inactive
CC(C)CO,outcome,[1],inactive
C=Cc1ccc(OC(C)=O)cc1,outcome,[1],inactive
same,outcome,[2],inactive
same,outcome,[3],inactive
same,outcome,[4],inactive
same,outcome,[19],inactive
same,outcome,[18],inactive
CC1=CC(C)C(C=O)CC1 (centres undefined),outcome,[1],inactive
same,outcome,[2],inactive
same,outcome,[3],inactive
same,outcome,[4],inactive
same,outcome,[18],inactive
Cc1ccc(C)c(OCCCC(C)(C)C(=O)O)c1,outcome,[1],inactive
same,outcome,[2],inactive
same,outcome,[3],inactive
same,outcome,[4],inactive
